Screening results from PubChem.
LASV entry inh = qHTS for Inhibitors of binding or entry into cells for Lassa Virus; Lassa virus pseudotype entry inhibition, cell reporter; Potency, µM (titrated, usually from 37.9 µM), for the others: at the highest dose activity change, negative = inhibition, most hits filed as inhibitors; actives 1.2% (n = 300,000); AID 540256, 2011; calls by dose curve; tested in HEK293 cells; also: potency is read from the fitted curve at half-maximal effect; nearly all actives have a fitted effect of over 50% in size
Pf growth 48h = Primary qHTS for delayed death inhibitors of the malarial parasite plastid, 48 hour incubation; P. falciparum luciferase growth in erythrocytes, 48 h; Potency, µM (titrated, usually from 28.7 µM), without a hit: top-dose activity change, negative = inhibition, most hits filed as inhibitors; actives 5.9% (n = 310,000); AID 504832, 2011; also: potency is read from the fitted curve at half-maximal effect
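Here the parasites carry a stable luciferase gene and grow inside erythrocytes in Albumax-based RPMI medium with compound for one erythrocytic cycle. Activity is scored as loss of luminescent signal.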
HCMV inh = qHTS Assay for inhibitors of the human cytomegalovirus (HCMV) | HFF cells, HCMV-luciferase reporter, 72 h; active compounds read low | activity change, negative = inhibition, % at 57.5 µM | actives 4.5% (n = 410,000); in the data active = activity change below about -60%; inconclusive = no clear call, values can overlap the other calls; inactive = above about -39%
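HFF cells seeded 16 h at 37C, treated with compounds, infected with luciferase-reporter HCMV at MOI 1 PFU/cell; luciferase read at 72 h post infection, normalized to buffer-only and Salinomycin controls.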
Marburg entry inh = qHTS for inhibitors of binding or entry into cells for Marburg Virus; AID 540276, 2011; actives 1.8% (n = 300,000); Potency, µM (highest dose often 37.8 µM), for inactives: top-dose activity change, negative = inhibition, usual class: inhibitors; Marburg virus pseudotyped entry inhibition, cell reporter; calls by dose curve; tested in HEK293 cells; also: potency is read from the fitted curve at half-maximal effect
Pf growth 96h = Primary qHTS for delayed death inhibitors of the malarial parasite plastid, 96 hour incubation; Potency, µM (titrated, usually from 28.7 µM), for inactives: at the top dose activity change, negative = inhibition, actives largely listed as inhibitors; actives 6.9% (n = 320,000); P. falciparum luciferase reporter growth, 96 h; also: potency is read from the fitted curve at half-maximal effect
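Delayed-death screen, second-generation endpoint: infected erythrocytes, 2% hematocrit, 0.05% parasitemia final; 96 hours at 37 C, 5% CO2; luciferase detection reagent; luminescence decrease equals reduced growth.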
HCV inh = qHTS Assay for Inhibitors of Hepatitis C Virus (HCV); Huh7.5.1 HCVcc-Cre infection, luciferase reporter, 44 h; Potency, µM (highest dose often 41.8 µM), for the others: at the highest dose activity change, negative = inhibition, most hits filed as inhibitors; actives 3.4% (n = 340,000); AID 651820, 2012; also: potency is read from the fitted curve at half-maximal effect
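A cell-based infection assay in which seeded cells (1,000 per well) receive test compound after 4 h, are inoculated with HCVcc-Cre at approximately 0.5 moi, and are incubated 44 h before luminescence detection.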
Starred values were filed as active, the others as inactive; i = inactive; ? = inconclusive; . = no result given; [ ] = dose if it differs, or a comment. The list is not random: actives were taken first. Their share in the collection is about 14%. Unless noted, calls follow the shape of the dose curve; as a rule, active = well fitted inhibition curve with a large enough effect; inconclusive = small, poorly fitted or top-dose-only effect, or another doubt; inactive = no such curve, though single readings can be large or run the other way. % is scaled to controls: 0 for no effect and ±100 for the full control effect.

SMILES	LASV entry inh	Pf growth 48h	HCMV inh	Marburg entry inh	Pf growth 96h	HCV inh
COc1cc(N)c(Cl)cc1C(=O)OCCN1CCCCC1	?	.	.	-14.3%	.	.
CN(CCOc1ccccc1)CC(=O)Nc1cccc(C#N)c1	2.4%	26.3%	-64.5*	-18.0%[46.1 µM]	20.7%	1.6%
COc1cc(C(=O)NCC(=O)NCCN2C(=O)S/C(=C\c3ccccc3Cl)C2=O)cc(OC)c1OC	1.4%	?	?	?	34.6%	?
COc1ccc(S(=O)(=O)N(C)C)cc1NCC(=O)Nc1cccc(C#N)c1	?	?	-32.8	-1.7%[46.1 µM]	11.7µM*	-26.5%
Cc1c(-c2nsc(NC(=O)c3cccs3)n2)nnn1-c1ccc(F)cc1	-2.3%[46.1 µM]	.	23.0	.	.	.
CCCNC(=O)COC(=O)c1ccccc1C(=O)c1ccc(Cl)c([N+](=O)[O-])c1	?	?	-113.3*	3.16µM*	13.3%	?
Cc1ccc(NC(=O)Nc2cccn(Cc3c(F)cccc3Cl)c2=O)cc1	.	-20.3%	33.1	.	5.22µM*	11.2µM*
Nc1nc2ccc([N+](=O)[O-])cc2[nH]1	.	?	-34.1	.	-13.2%	-4.9%
CCCNS(=O)(=O)c1ccc(CCC(=O)N2CCN(c3ccc(F)cc3)CC2)cc1	3.9%	0.9%	-65.4*	-33.2%	42.3%	?
C[C@H]1[C@@H](NC(=O)Nc2ccc(C#N)cc2)CC[C@@]23CCCN2C(=O)CCC[C@@H]13	.	.	-20.4	.	.	.
CCn1c(=O)cc(SCC(=O)N2CCN(C)CC2)c2ccccc21	9.0%	.	269.4	2.6%[46.1 µM]	0.0657µM*	?
Cc1cccc(-c2nc(CS(=O)CC(=O)NCCc3ccccc3)c(C)o2)c1 (stereo not drawn)	-0.6%[46.1 µM]	12.2%	-11.5	-10.4%[46.1 µM]	5.22µM*	-26.6%
O=C1NC(=S)NC(=O)C1=Cc1c(Cl)cccc1Cl	-0.1%[46.1 µM]	.	-61.4*	11.3%[46.1 µM]	.	10.5%
CN(C(=O)c1ccc(NC(=O)Cc2ccc(NC(=O)C3CCN(C(=O)c4ccccc4)CC3)cc2)cc1)C1CC1	.	?	-16.7	0.3%	6.57µM*	37.2%
Cc1ccc(C)c(CSc2nc3ccncc3n2CC(=O)Nc2ccc(N(C)C)cc2)c1	-9.9%[46.1 µM]	.	-21.2	-22.5%[46.1 µM]	.	.
CCOc1ccc(CC(=O)C2=C(N3CCOCC3)CC(C)(C)CC2=O)cc1OCC	-5.3%	-14.1%	-22.0	22.9%[46.1 µM]	6.57µM*	21.0%
Cc1nc(C)c(C(=O)N2CCCC(CCC(=O)NCc3ccc(F)c(F)c3)C2)s1 (stereo not drawn)	2.5%[46.1 µM]	-3.7%	-5.4	6.3%[46.1 µM]	9.28µM*	-10.5%
CC(=O)Nc1nonc1-n1nnc(C(=O)NCc2ccccc2)c1C	-10.6%	-28.1%	2.9	-0.1%	2.33µM*	-19.2%
COc1cc(NC(=O)Nc2nnc(N3CCCCCC3)s2)cc(OC)c1	11.7%[46.1 µM]	.	5.2	-0.3%[46.1 µM]	.	.
CCn1cc(CNC(=O)c2cc(COc3ccc(F)cc3Cl)on2)cn1	?	7.0%	?	14.6µM*	?	?
COc1ccc(NS(=O)(=O)c2cc(NC(=O)c3ccccc3)ccc2N2CCOCC2)cc1	.	.	12.6	.	.	?
O=C(CSc1nccn1-c1cccc(Cl)c1)NO	.	0.738µM*	0.0	.	?	1.3%
Cc1cccc(N2CCN(C(C(=O)NCc3ccccc3)c3ccc(F)cc3)CC2)c1C (stereo not drawn)	.	.	71.1	.	.	.
Cc1oc(-c2ccccc2F)nc1CS(=O)(=O)CC(=O)N1CCN(c2ccc(Cl)cc2)CC1	?	.	-82.8*	-27.2%[46.1 µM]	.	.
CN(C)S(=O)(=O)c1cccc(C(=O)Nc2ccc(S(=O)(=O)N3CCCC3)cc2)c1	.	11.7µM*	-20.1	.	?	-12.1%
SMILES	LASV entry inh	Pf growth 48h	HCMV inh	Marburg entry inh	Pf growth 96h	HCV inh
O=c1oc(-c2ccc(Br)cc2)nc2ccccc12	25.1%	3.0%	131.8	2.4%	5.86µM*	14.0%
c1ccc(-c2ccccc2OCCCN2CCCCC2)cc1	16.4µM*	?	-38.2	?	?	-15.3%
CCOC(=O)c1cc(OC(=O)Cc2ccc(OC)c(S(=O)(=O)N3CCOCC3)c2)cc(C(=O)OCC)c1	.	.	-25.9	.	.	.
O=[N+]([O-])c1ccc2nc(CCCc3nc4ccc([N+](=O)[O-])cc4[nH]3)[nH]c2c1	21.2%[46.1 µM]	-26.2%	-12.8	5.0%[46.1 µM]	52.1%	-3.5%
Cc1ccc(NC(=O)c2csc(-c3ccccc3)c2C)cc1	6.51µM*	193.8%	-12.5	13µM*	i	-1.7%
COc1ccccc1Nc1ncccc1C(=O)O	0.3%	11.2%	90.2	15.0%	9.28µM*	21.1%
COc1ccc(NC(=S)NNC(=S)Nc2cccc(C(F)(F)F)c2)cc1	?	?	-76.1*	?	?	?
O=C(Nc1ccc2nc(-c3cccs3)[nH]c2c1)c1cccs1	17.9%	53.2%	?	-7.8%[46.1 µM]	.	12.6µM*
Cc1ccc(C)c(S(=O)(=O)NCc2ccc(C(=O)N3CCCCC3C)cc2)c1 (stereo not drawn)	?	.	-14.3	1.9%	4.15µM*	-1.3%
c1ccc(CN2CCC(Nc3ncnc4sccc34)CC2)cc1	-2.8%	10.7%	-29.3	-5.4%[46.1 µM]	?	-4.1%
Cc1ccc(Cn2c(C(=O)Nc3cccc(Cl)c3)cc3sccc32)cc1	-9.1%[46.1 µM]	.	5.2	?	.	.
COc1ccc(CC(=O)N2CCN(c3cccc(C)c3C)CC2)cc1	.	11.1%	10.1	.	-11.8%	-27.0%
O=C(COc1ccccc1Cl)OCc1cc(=O)n2nc(-c3cccs3)sc2n1	-17.4%[46.1 µM]	.	19.7	.	.	.
Cn1c2c(c(=O)n(C)c1=O)C(c1ccc(C(F)(F)F)cc1)CC(=O)N2 (stereo not drawn)	.	.	15.5	.	.	-8.7%
C[C@]12CCC3C(CC[C@H]4C[C@H](O)CC[C@]34C)C1C[C@@H](O)[C@@H]2O (stereo partly drawn)	-15.4%[46.1 µM]	.	-19.8	10.8%[46.1 µM]	.	-0.5%
COC(=O)c1c(-c2ccc3ccccc3c2)csc1NC(=O)Cc1ccc(OC)c(OC)c1	?	8.28µM*	-83.2*	?	9.28µM*	?
Cc1ccc2nc(Cl)c3cc(C(=O)NCCCN(C)Cc4ccccc4)sc3c2c1	?	.	-9.3	?	.	.
CCCCOc1ccc(Cl)cc1CSc1n[nH]c(C)n1	-26.2%	?	-1.6	0.206µM*	?	-19.7%
O=C(Nc1cc(Cl)cc(Cl)c1)c1ccc(F)c(S(=O)(=O)NCc2ccccc2Cl)c1	-17.7%[46.1 µM]	.	-98.5*	.	.	.
CC(C)NC(=O)c1cnn2c1NC(c1cccs1)CC2C(F)(F)F (stereo not drawn)	1.4%	-2.1%	?	-7.5%	-7.1%	2.82µM*
CCN(CC)c1ccc(S(=O)(=O)N(CC)CC)cc1NC(=O)C1CCCC1	7.94µM*	14.7µM*	11.7	?	?	?
